From PMC4336329 (PLoS ONE, 2015)
Screen size: about 310,000 compounds; about 14,000 (4.5%) showed an effect of 50% or more. Effects have a minus sign here. Shown is part of a subset that was picked to be rich in strong results.

target: human ether-à-go-go-related gene (hERG) potassium channel (human, UniProt Q12809); experiment: primary screen, population patch clamp on CHO cells stably expressing hERG; higher = less effect of the substance
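Note: peak tail current of the secondary pulse compared with the same well before compound.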

human ether-à-go-go-related gene (hERG) potassium channel, sequence (Q12809 whole entry, looked up): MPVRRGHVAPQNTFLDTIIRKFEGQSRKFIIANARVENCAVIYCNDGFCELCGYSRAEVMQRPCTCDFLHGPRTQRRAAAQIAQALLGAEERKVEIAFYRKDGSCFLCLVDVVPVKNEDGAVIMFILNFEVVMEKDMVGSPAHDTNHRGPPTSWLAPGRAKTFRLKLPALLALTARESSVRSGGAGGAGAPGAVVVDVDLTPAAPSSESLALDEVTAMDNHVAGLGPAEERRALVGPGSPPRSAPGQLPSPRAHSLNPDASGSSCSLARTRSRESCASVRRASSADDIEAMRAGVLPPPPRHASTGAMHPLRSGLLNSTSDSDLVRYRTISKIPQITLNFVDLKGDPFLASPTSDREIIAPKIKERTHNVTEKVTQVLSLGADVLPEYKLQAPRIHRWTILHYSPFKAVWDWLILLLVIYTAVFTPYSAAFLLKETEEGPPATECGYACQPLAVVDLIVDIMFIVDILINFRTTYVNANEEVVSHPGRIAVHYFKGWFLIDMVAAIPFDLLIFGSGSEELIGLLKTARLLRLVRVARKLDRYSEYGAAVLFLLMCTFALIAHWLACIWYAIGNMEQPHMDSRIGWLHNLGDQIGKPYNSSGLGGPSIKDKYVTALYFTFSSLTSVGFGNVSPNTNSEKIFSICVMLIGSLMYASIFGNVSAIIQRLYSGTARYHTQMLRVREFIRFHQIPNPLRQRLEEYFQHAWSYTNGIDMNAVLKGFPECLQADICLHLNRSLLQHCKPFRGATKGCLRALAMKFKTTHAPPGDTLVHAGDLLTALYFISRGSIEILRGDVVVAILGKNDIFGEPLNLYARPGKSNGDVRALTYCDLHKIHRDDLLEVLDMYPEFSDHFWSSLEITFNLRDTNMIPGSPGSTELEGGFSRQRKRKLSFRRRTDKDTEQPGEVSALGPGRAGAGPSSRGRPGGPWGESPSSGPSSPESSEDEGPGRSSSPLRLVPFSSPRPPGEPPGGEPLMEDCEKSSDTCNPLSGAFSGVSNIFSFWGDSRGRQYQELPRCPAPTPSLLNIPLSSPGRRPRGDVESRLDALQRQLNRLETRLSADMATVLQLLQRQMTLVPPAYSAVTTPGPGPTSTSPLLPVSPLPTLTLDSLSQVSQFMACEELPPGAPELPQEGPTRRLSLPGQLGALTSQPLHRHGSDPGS

Row | SMILES | hERG current change (%, negative = inhibition) at 10uM [%]
1 | O=C(C[n+]1cn(C(F)F)c2ccccc21)c1ccc(OC(F)F)cc1.[Br-] | -74.9
2 | CN1CCc2c(C#N)c(N3CCOCC3)nc(NCC3CCCO3)c2C1 (stereo not shown) | 11.5
3 | CSc1nc2c(ccc3ccccc32)o1 | 12.9
4 | CCN(CC(=O)Nc1cc(Cl)ccc1C)C(=O)CCOc1ccccc1C | 18.4
5 | CC(=O)c1cccc(Nc2cc(C)nc3ccccc23)c1.Cl | -64
6 | O=C(Nc1cccc(-c2cccc(Cl)c2)c1)C1CCN(Cc2ccc(CO)o2)CC1 | -68
7 | O=C(CCN1C(=O)c2ccccc2C1=O)N1CCN(Cc2ccccc2)CC1 | -22.8
8 | C1CCN(c2nc(N3CCCCC3)nc(N3CCNCC3)n2)CC1 | -7.81
9 | Cc1ccc(C(C)C)cc1OCC(=O)NNC(=O)Nc1ccccc1 | 28.3
10 | C/C(NC(=O)c1ccccc1F)=C1\C(=O)C[C@@H]2[C@H]1C2(C)C | -14.4
11 | O=C(CN1CCN(C/C=C/c2ccccc2)CC1)NC(=O)NC1CCCCC1 | -74.8
12 | Brc1cccc(OCCCN2CCCCCC2)c1.O=C(O)C(=O)O | -70
13 | O=C(CN(C(=O)c1csnn1)c1ccc(F)cc1)NCc1ccc2c(c1)OCO2 | 9.12
14 | CC(C)(C)c1csc(NC(=O)c2ccncc2)n1 | -33.7
15 | CCN(CC)CCCNC(=O)c1[nH]c2ccccc2c1Sc1ccc(Cl)cc1 | -89.5
16 | O=C(Cc1ccccc1F)OCC(=O)N1CCN(C(=O)c2ccco2)CC1 | -22.6
17 | COc1ccc2oc(=O)c(C(=O)NCC3CCCO3)cc2c1 (stereo not shown) | 3.67
18 | O=C(COc1ccc(-c2nnco2)cc1)NCc1ccccc1Cl | -6.27
19 | CCN(CC)S(=O)(=O)c1ccc2c(c1)nc(SC(C)C(N)=O)n2-c1ccc(OC)cc1 (stereo not shown) | -51.7
20 | N#Cc1ccsc1NC(=O)CN1CCN(S(=O)(=O)c2cc(Cl)ccc2Cl)CC1 | -32
21 | CCOC(=O)c1ccc(S(=O)(=O)N2CCN(C(=O)c3cc(=O)c4ccccc4o3)CC2)cc1 | -38.2
22 | COc1ccc(C)cc1NC(=O)COC(=O)C1CCN(C(=O)c2ccc(Cl)cc2)CC1 | -79.1

Row | SMILES | hERG current change (%, negative = inhibition) at 10uM [%]
23 | Cc1cc(F)ccc1S(=O)(=O)Nc1ccc(C(=O)N2CCCCCC2)cc1 | -27.6
24 | COc1cc(NS(C)(=O)=O)c(OC)cc1NC(=O)c1ccccc1 | -9.96
25 | COc1nnc(-c2ccc(N3CCOCC3)c(NC(=O)c3ccco3)c2)c2ccccc12 | -70
26 | CN1CCN(c2ncnc3c2cnn3C)CC1 | 19.5
27 | COc1ccccc1NS(=O)(=O)c1cccc(C(=O)N2CCN(Cc3ccc4c(c3)OCO4)CC2)c1 | -61.4
28 | Cc1ccc(CSCC(=O)N(C)CC(=O)Nc2cccc(F)c2)cc1 | -17.5
29 | CCCn1c(=O)c(C(=O)NCc2cccnc2)c(O)c2ccccc21 | -34.7
30 | COc1ccc(CCC(C)Nc2cccc(C)c2)cc1 (stereo not shown) | 4.48
31 | O=c1[nH]c2cc3c(cc2cc1CN(CCCO)C(=S)NCc1ccco1)OCO3 | 12
32 | Cc1ccc(N(CC(=O)N2CCCCC2)S(=O)(=O)c2ccc(C)cc2)cc1 | -20.9
33 | Cc1ccc(S(=O)(=O)N2CCN(c3ccc([N+](=O)[O-])c(Sc4nncn4C)c3)CC2)cc1 | -62.3
34 | CC(=O)c1ccc(S(=O)(=O)N(C)CC(=O)Nc2ccc(C)cc2)cc1 | -0.949
35 | Cc1cccnc1NC(=O)c1ccc(S(=O)(=O)N2CCC(C)CC2)cc1 | -12.3
36 | COc1ccccc1CNC(=O)c1cnn2c(C(F)F)cc(C)nc12 | -26.4
37 | O=CN1CCN(CC(O)Cn2c3ccccc3c3ccccc32)CC1 (stereo not shown) | -23.6
38 | Cc1ccc(-c2n[nH]c(=O)c3ccccc23)cc1S(=O)(=O)NC(C)(C)C | 13.6
39 | Cc1cccn2c(CN(C)C3CCOC3)c(C(=O)N3CCCCC3)nc12 (stereo not shown) | 32.3
40 | COc1ccc(C/C(N)=N/OC(=O)C(c2ccccc2)c2ccccc2)cc1OC | -14.5
41 | CCC(C(=O)N1CCN(c2ccccn2)CC1)n1nc(C)n2c(cc3occc32)c1=O (stereo not shown) | -5.95
42 | CCOC(=O)N1CCN(C(=O)C2CCCN(S(=O)(=O)c3ccc(F)cc3)C2)CC1 (stereo not shown) | -10.1
43 | C#CCOCCOCCOCCNc1nc(N2CCN(C(=O)[C@H]([C@@H](C)CC)n3cc(CCCC[NH3+])nn3)CC2)nc(N2CCN(C(=O)[C@H](CCCC[NH3+])n3cc(CC(C)O)nn3)CC2)n1.[Cl-] (stereo partly shown) | 14.3
44 | CCn1ccnc1[C@@H]1C[C@H]2CN(Cc3cccc(Cl)c3)C(=O)[C@]23CCCN13 | -39.3

Row | SMILES | hERG current change (%, negative = inhibition) at 10uM [%]
45 | CC(=O)N1CCN(C(=O)CSc2nc3c(cnn3-c3ccccc3)c(=O)[nH]2)CC1 | -9.1
46 | O=C(CCCN=C1NS(=O)(=O)c2ccccc21)OCc1cc([N+](=O)[O-])cc2c1OCOC2 | -14.7
47 | CCOc1ccc(S(=O)(=O)NNC(=S)Nc2ccc(Br)cc2)cc1 | 5.35
48 | CCOC(=O)c1sc2nc(CSc3ccccc3)nc(N3CCC(C(N)=O)CC3)c2c1C | 17.5
49 | Cc1cc(Cl)ccc1NC(=S)N1CCN(Cc2ccc3c(c2)OCO3)CC1 | 4.84
50 | CC[C@H](C)[C@H](NC(=O)OCc1ccccc1)C(=O)OCC(=O)N(C)CC(=O)Nc1ccccc1Cl | -64.5
51 | CCOC(=O)Nc1ccc(S(=O)(=O)N2CCOCC2)cc1 | 6.38
52 | COc1cc(OC)nc(Oc2cc(/C=N/O)ccc2OC)n1 | 0.516
53 | Cc1cc(C)c2c(=O)[nH]n(C(C)C)c2n1 | 7.27
54 | CCOc1ccc(NC(=O)NCCCN2CCCC2)cc1 | -1.89
55 | O=C(NC1CCCCC1)NC1C2CC3CC(C2)CC1C3 (stereo not shown) | -6.14
56 | O=c1c2c(-c3ccc(Cl)cc3)csc2nc2n1CCC2 | -28.9
57 | CCC[N+]1(CC#CCC(c2ccccc2)c2ccccc2)CCCCC1.[Br-] | -66.7
58 | O=[N+]([O-])c1ccc(Cl)c(/C=N/N2CCN(Cc3ccccc3)CC2)c1 | -1.74
59 | CCOCCCn1c(SCc2nc3ccccc3s2)nc2ccccc2c1=O | -2.07
60 | O=C(O)C1CC(=O)N(c2ccc(Br)cc2)C1 (stereo not shown) | 4.94
61 | CCOc1ccc(NC(=O)COc2nsnc2N2CCCCC2)cc1 | 21.6
62 | COc1ccc(CCNC(=O)c2cc3c(=O)n4ccccc4nc3n(CCCN3CCOCC3)c2=N)cc1OC | -75.1
63 | Cc1nc(S/C(=C/c2ccc(-c3ccc(C(=O)O)cc3)o2)C(=O)O)n[nH]1 | -11.4
64 | O=C(NCCN1CCOCC1)c1cc(Sc2ccc(F)cc2F)nc2ccccc12 | -42.8
65 | N#C/C(=C\c1cn(Cc2ccccc2)c2ccccc12)C(=O)NCc1ccco1 | 12.5
66 | Cc1ccc(OC(C)C(=O)Nc2cc(C)on2)cc1 (stereo not shown) | 2.53

Row | SMILES | hERG current change (%, negative = inhibition) at 10uM [%]
67 | COc1ccc(-n2c(-c3ccccc3[N+](=O)[O-])nc3ccccc3c2=O)cc1 | -68.7
68 | O=C(Nc1ccc(Br)cc1)N1CCc2ccccc2C1 | 2.91
69 | CCn1cc(CN2CCC(C(=O)Nc3ccc(Oc4cccnc4)cc3)CC2)cn1 | -19
70 | COc1cccc(C(CC(=O)O)NS(=O)(=O)c2ccc3c(c2)N(C(C)=O)CC(C)O3)c1 (stereo not shown) | 24.4
71 | COc1ccc(CC(=O)NNC(=O)CCC(=O)Nc2cc(C)ccc2C)cc1 | 10.4
72 | CCCCNC(=O)CSc1nc2cc3c(cc2c(=O)n1CCCC(=O)NCCc1ccc(OC)c(OC)c1)OCO3 | 1.71
73 | CSc1nc(C)c(Oc2ccccc2)c(=O)n1C | 5.82
74 | COc1cc2c(cc1OC)C1=C(C#N)CCC(=O)N1CC2 | 5.55
75 | CCCn1ncc2c(Nc3ccc(C)c(C)c3)ncnc21 | -25.2
76 | CCCCC(=O)NC(=S)Nc1c(C)cc(Br)cc1C | 2.71
77 | COc1ccc(OC)c(CNC(=O)Cn2nc(C)c3c(C)n(-c4ccc(C)cc4)nc3c2=O)c1 | 3.27
78 | CCN(C(=O)COc1ccccc1[N+](=O)[O-])C1CCS(=O)(=O)C1 (stereo not shown) | 0.104
79 | Cc1ccc(S(=O)(=O)N(CC(=O)Nc2ccc(C(N)=O)cc2)C(=O)N2CCN(C)CC2)cc1 | -0.0686
80 | COc1ccccc1NS(=O)(=O)c1cccc(C(=O)NCc2ccccn2)c1 | 13.2
81 | NC(=O)C1(N2CCCCC2)CCN(C(=O)c2ccc(-n3cnnn3)cc2)CC1 | -30.6
82 | CN(C)CCCN(C(=O)/C=C/c1cccs1)c1nc2ccc(F)cc2s1.Cl | -41
83 | Cc1cc(OCCCN2CCN(Cc3ccccc3)CC2)ccc1[N+](=O)[O-].O=C(O)C(=O)O | -71.5
84 | Cc1csc(=O)n1CC(=O)OC(C)C(=O)Nc1ccc(F)c(F)c1F (stereo not shown) | -4.29
85 | Cc1cc(C)cc(N2CC(c3nc4ccccc4n3C)CC2=O)c1 (stereo not shown) | -10.8
